Molecules are shown by their SMILES. Compounds without any hit were thinned out: in the full panel of roughly 83,000, 20% have a hit.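 Step 1: grow cells in 96-well plates. Step 2: add test compound at a single concentration. Step 3: incubate 48 h. Step 4: record percent growth.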 Unmarked numbers belong to inactive results. Activity calls are given as the source filed them. Rule for the calls: active = growth percent below 10; inactive = the rest.

Test systems include NCI-H23 lung; NCI-H226 lung; NCI-H322M lung; HOP-62 NSCLC; NCI-H460 lung; NCI-H522 lung; A549/ATCC NSCLC; 786-0 renal; COLO 205 colon; HOP-92 NSCLC.
What all share (test): NCI-60 one-dose screen, 48 h (100 = growth as untreated, 0 = no growth, -100 = all killed)
Common to all, as to settings: 10 µM unless noted

For `CCCCCCCCCCCCCCCCCC(=O)OCCCCCCCCCCCCC`, the growth in the assay on NCI-H23 lung is 108%; with NCI-H226 lung it was 97.2%; with NCI-H322M lung it was 130%; with HOP-62 NSCLC it was 125%; in the assay with NCI-H460 lung, 117%; with NCI-H522 lung it was 111%. Further, the growth in the assay with A549/ATCC NSCLC is 99.5%; in the assay on 786-0 renal it was 119%; in the assay on COLO 205 colon, 121%.
For `O=C(Nc1ccc(Br)cc1)c1ccc(Cl)c(Cl)c1`, the growth is 26.2% in the assay with NCI-H23 lung; 61.8% in the assay with NCI-H226 lung; 42.3% in the assay on NCI-H322M lung; 98.3% in the assay on HOP-62 NSCLC; 14% with NCI-H460 lung; 60.2% in the assay with NCI-H522 lung. The growth is 63.4% in the assay with A549/ATCC NSCLC, 73.1% in the assay with 786-0 renal and 83.9% with COLO 205 colon.
On to `CCCCCCCCCCCCCCCCCC1=NCCN1CCO`, for which the growth is 77.1% in the assay with NCI-H23 lung; 106% in the assay on NCI-H226 lung; 88.4% with NCI-H322M lung; 81% with HOP-62 NSCLC; 18.7% with NCI-H460 lung; 80.8% in the assay on NCI-H522 lung. The growth was 64.2% in the assay on A549/ATCC NSCLC, 75.6% in the assay with 786-0 renal and 84.8% in the assay with COLO 205 colon.
Consider `CC(=O)OC[C@H]1O[C@@H](n2c(=O)cc(N)[nH]c2=O)C(OC(C)=O)[C@@H]1OC(C)=O` (some centres not stated), for which the growth in the assay with NCI-H23 lung is 98.5%; in the assay on NCI-H226 lung it was 90.6%; in the assay on NCI-H322M lung, 105%; with HOP-62 NSCLC it was 95%; in the assay with NCI-H460 lung, 107%; with NCI-H522 lung, 100%. The growth in the assay on A549/ATCC NSCLC was 97.7%; in the assay on 786-0 renal it was 102%; with COLO 205 colon it was 115%.
Consider `CCOC(=O)Nc1ccc2nc(N3CCCCCC3)sc2c1`, for which the growth is 47.9% with NCI-H23 lung; 54.3% with NCI-H226 lung; 46.2% in the assay with NCI-H322M lung; 33.2% in the assay with HOP-62 NSCLC; 17.1% in the assay on NCI-H460 lung; -12.7% (active) in the assay with NCI-H522 lung. Further, the growth is 32% in the assay on A549/ATCC NSCLC, 40.2% with 786-0 renal and -7.85% (active) with COLO 205 colon.
As to `O=[N+]([O-])c1ccc(N/N=C\c2ccc(O)cc2O)nc1`, the growth in the assay with NCI-H23 lung was 44.9%; in the assay with NCI-H226 lung it was 85%; with NCI-H322M lung it was 39.7%; in the assay on HOP-62 NSCLC, 33.7%; in the assay with NCI-H460 lung, 19.6%; with NCI-H522 lung, 10.9%. Further, the values for the growth in the assay with A549/ATCC NSCLC, with 786-0 renal and with COLO 205 colon were 25.6%, 18.4% and 65.9%, respectively.
Consider `Nc1cc(C(=O)O)cc(C(=O)O)c1`, for which the growth is 108% with NCI-H23 lung; 108% with NCI-H226 lung; 102% with NCI-H322M lung; 98.1% with HOP-62 NSCLC; 112% with NCI-H460 lung; 91% in the assay on NCI-H522 lung. Besides, the results for the growth in the assay on A549/ATCC NSCLC, with 786-0 renal and in the assay on COLO 205 colon were 108%, 96.8% and 99%, respectively.
As for `Oc1ccccc1-c1nnc(COc2ccc(Cl)cc2Cl)o1`, the growth with NCI-H23 lung is 57%; in the assay on NCI-H226 lung it was 66.2%; in the assay on NCI-H322M lung it was 52.6%; with HOP-62 NSCLC, 40.6%; with NCI-H460 lung, 28.3%; in the assay on NCI-H522 lung, 1.97% (active). Further, the growth is 54.5% in the assay on A549/ATCC NSCLC, 44.7% in the assay with 786-0 renal and 67% in the assay on COLO 205 colon.
Turning to `CN(C)CCNC(=O)n1cc(-c2ccncc2)c(-c2cc(O)cc(Cl)c2)n1`, the growth was 108% in the assay with NCI-H23 lung; 102% in the assay with NCI-H226 lung; 128% in the assay on NCI-H322M lung; 98.2% with HOP-62 NSCLC; 93.5% in the assay with NCI-H460 lung; 115% with NCI-H522 lung. Further, the growth is 107% in the assay with A549/ATCC NSCLC, 81.4% with 786-0 renal and 88.6% in the assay on COLO 205 colon.
As for `O=C(CCCN1CCC(O)(c2ccc(Br)cc2)CC1)c1ccc(F)cc1`, the growth is 68.3% in the assay on NCI-H23 lung; 81.8% in the assay on NCI-H322M lung; 64.3% with HOP-62 NSCLC; 76.8% with NCI-H460 lung; 98.9% in the assay on HOP-92 NSCLC; 73.5% in the assay with A549/ATCC NSCLC. Besides, the growth with 786-0 renal was 69%.
As for `CCOC(=O)c1ccc2c(c1)[n+](=O)c(C(=O)c1ccc3ccccc3c1)c(C(F)(F)F)n2[O-]`, the growth was -88.4% (active) with NCI-H23 lung; -93.7% (active) with NCI-H226 lung; 67.2% in the assay with NCI-H322M lung; -93.8% (active) in the assay with HOP-62 NSCLC; -100% (active) in the assay on NCI-H460 lung; -80.1% (active) with NCI-H522 lung. The growth in the assay on A549/ATCC NSCLC was -26.4% (active); in the assay with 786-0 renal, -100% (active); in the assay on COLO 205 colon, -100% (active).
Turning to `NS(=O)(=O)c1ccc(CCn2c(SCC(=O)N/N=C/c3cccnc3)nc3ccccc3c2=O)cc1`, the growth in the assay on NCI-H23 lung is 93.3%; in the assay with NCI-H226 lung it was 83%; with NCI-H322M lung, 101%; in the assay on HOP-62 NSCLC, 83.3%; with NCI-H460 lung, 90.5%; in the assay on NCI-H522 lung, 68.5%. Moreover, the figures for the growth in the assay on A549/ATCC NSCLC, with 786-0 renal and in the assay with COLO 205 colon were 97.3%, 92.4% and 97.3%, respectively.
In the case of `C[Si](C)(C)C(c1ccccc1)c1ccccc1`, the growth was 99.5% in the assay on NCI-H23 lung; 113% in the assay with NCI-H226 lung; 105% with NCI-H322M lung; 105% with HOP-62 NSCLC; 106% in the assay with NCI-H460 lung; 98.2% in the assay on NCI-H522 lung. The growth with A549/ATCC NSCLC is 91.1%; in the assay with 786-0 renal it was 110%; in the assay with COLO 205 colon it was 105%.
In the case of `COc1ccc(/C(C)=N/NC(=O)CSc2nc3ccccc3c(=O)n2CCc2ccc(S(N)(=O)=O)cc2)cc1`, the growth is 29.9% in the assay on NCI-H23 lung; 49% in the assay with NCI-H226 lung; 32.3% in the assay with NCI-H322M lung; -0.117% (active) in the assay with HOP-62 NSCLC; -29.5% (active) in the assay with NCI-H460 lung; 9.28% (active) in the assay on NCI-H522 lung. Moreover, the growth was -26.9% (active) in the assay with A549/ATCC NSCLC, -68.1% (active) with 786-0 renal and 33.5% with COLO 205 colon.
Turning to `COc1cc(C)c(Cl)cc1C1=NN(c2ccc(S(N)(=O)=O)cc2)C(/C=C/c2ccccc2)C1` (configuration not stated), the growth in the assay with NCI-H23 lung was 50.5%; in the assay on NCI-H226 lung it was 31.9%; with NCI-H322M lung, 107%; in the assay on HOP-62 NSCLC, 59.7%; in the assay on NCI-H460 lung, 26.8%; in the assay with NCI-H522 lung it was 27%. The growth was 34% in the assay with A549/ATCC NSCLC, 63.4% in the assay with 786-0 renal and 38.3% with COLO 205 colon.
As for `COc1cc(OC)c2sc(-c3ccc(-n4cncc4-c4ccc(OC)c(N)c4)cc3)nc2c1`, the growth is 87.4% in the assay with NCI-H23 lung; 94% with NCI-H226 lung; 105% in the assay on NCI-H322M lung; 117% with HOP-62 NSCLC; 78% in the assay on NCI-H460 lung; 79.9% in the assay with NCI-H522 lung. Moreover, the growth was 62.7% in the assay with A549/ATCC NSCLC, 79.2% with 786-0 renal and 111% in the assay with COLO 205 colon.
